Over roughly 25,000 sequences, “ln(normalized median fluorescence intensity)” has its median near 9.3; the highest 2% begin near 10. Only a selection was taken, and the highest values are over-represented in it overall.

For this test, the system named is PF3D7_0420300 AP2 domain 1 (GST-tagged). As to the kind of experiment: gcPBM binding intensity (ln(normalized median fluorescence intensity)); higher = stronger DNA binding. In outline: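 The highest Masliner-normalised natural-log median intensity across replicate spots of either probe orientation is reported as binding intensity. GST-tagged P. falciparum DNA-binding domains expressed in E. coli were applied for 1 h to an Agilent 4 × 180k array of primer-extended double-stranded 36-bp intergenic genomic probes plus negative controls, and bound protein was detected with Alexa488 anti-GST antibody and scanned at 488 nm.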
As to “GATATGAATATAGGTTGTACTATATATAAAGTATGT [XGTACX_site1877]”, the “gcPBM binding intensity (ln)” value amounted to 9.35.

As to “TGGATGTTAATATAGTGTACATTTATAAGTCAGTAT [XGTACX_site2949]”, the “gcPBM binding intensity (ln)” value is 9.45. Take “TAATTTTTTTTAAATACACACTGAAATGTGAATTTT [CACACA_site4476]”: the “gcPBM binding intensity (ln)” value is 8.96. “AAATTTGGCAAACACACACACACACCCACAGAGACA [CACACA_site4490]”: the “gcPBM binding intensity (ln)” value is 10.3. With “CTATTTCATAAACACACACACACAAACAAACATATA [CACACA_site8234]” the figure was 10.4; with “ATAAATAAAAACACAAAACAAAACAAAACAAAACAA [CACACA_negctrl_site1257]”, 9.41; with “TTTACAAAAAATTATACACACACGTACAGATAAATA [CACACA_site4678]”, 9.89.

Regarding “TATATATATATATACACACACACCCTAAAAATATAT [CACACA_site1611]”, the “gcPBM binding intensity (ln)” value came out at 9.97.

On to “CATATATATTTGTTCACACACACACCCAAAAAAAAA [CACACA_site2476]”, for which the “gcPBM binding intensity (ln)” value was 9.99.

For the sequence “TATAAATAAAGACACACACACATATAAATAAATATA [CACACA_site7155]”, the “gcPBM binding intensity (ln)” value is 10.1. For the sequence “TTTACTTTCCCAAGTTGTACTGCTTCTAAGCTTTTT [XGTACX_site2708]”, the “gcPBM binding intensity (ln)” value stood at 9.21. With “CACGCATACAGACACACACACACACGGATATAAATA [CACACA_site6445]” the figure was 10.3; with “ATTTTTATTTTATATACACACAATAATAATATAATA [CACACA_site4015]”, 9.39.

“ATAAATACATATAAAAGTACACACACACACATATAT [XGTACX_site1744]”: the “gcPBM binding intensity (ln)” value stood at 10.4. Turning to “TAATAATACCCAAGCACACACACACCCATATATATA [CACACA_site4831]”, the “gcPBM binding intensity (ln)” value was determined as 10.

Turning to “AAAAAGAAAAAACTTACACACATATATACACCCATG [CACACA_site8079]”, the “gcPBM binding intensity (ln)” value is 10.1. As for “TTTTTATAACAGCTTAGTACATATAAGAATTCTTGC [XGTACX_site5890]”, the figure is 8.9; as for “AATACACGCAGACACACACACAAAAAAAAAAAAAAA [CACACA_site6384]”, 9.61; as for “TATTTTATTTCAAATCTTAATAATTGTAATTCTTCA [XGTACX_negctrl_site442]”, 8.91. Regarding “CATATATAAAAAAACACACACATATATATATATATA [CACACA_site1195]”, the “gcPBM binding intensity (ln)” value came to 9.63. As for “CTTGTATATAAACACACACACACTTTCTTTTTTTAA [CACACA_site8602]”, the “gcPBM binding intensity (ln)” value amounted to 9.91. With “TAAACACCCATACATACACACATACATACACCCATA [CACACA_site5125]” the figure was 9.58; with “TAAATAAGCACATACACACATACATACATACATAAA [CACACA_site4017]”, 9.87. As for “CATGCAATATTAAACACACACTCATATAGCACAATA [CACACA_site6182]”, the figure is 9.73; as for “TATAAAAAATAATACACACACATGGCGACAAAATAA [CACACA_site2420]”, 10.2. With “TACTTTTATATGAATACACACAGGAATATATATATG [CACACA_site3568]”, the “gcPBM binding intensity (ln)” value came out at 9.48.

As for “TATAGATACAGATACACACACACACCGACATATATA [CACACA_site5832]”, the “gcPBM binding intensity (ln)” value was determined as 10.2. As for “GTACACATATATATATATATATATATATATATATAT [CACACA_negctrl_site800]”, the figure is 9.25; as for “CAAACATTTTAATGTACACACACCCACAGACAAACA [CACACA_site5522]”, 9.78; as for “AATAATATATTTAGGGGTACATAATAATATATTTTA [XGTACX_site8366]”, 9.27. With “TGTAAATTTGGCATCACACATAAATAAACATATAAA [CACACA_site4497]” the figure was 9.4; with “ATATTTTATATGTTCACACATACATAAACATATTTT [CACACA_site4948]”, 9.34.

Consider “ATATGTAGAATAAAAAAAAAAAAAAAAAAAAAAAAT [CACACA_negctrl_site621]”, for which the “gcPBM binding intensity (ln)” value came out at 9.39.

In the case of “ATATAAGTATATCTATGTACATACAATATAAATGTA [XGTACX_site2153]”, the “gcPBM binding intensity (ln)” value turned out to be 9.09.

Regarding “AAAAAAAAAAAACATACACACAAATATATACATACA [CACACA_site4011]”, the “gcPBM binding intensity (ln)” value was 9.89. With “TATATACATATATACACACACATATATATATATATA [CACACA_site2805]” the figure was 9.6; with “TATAGATACATATACACACACACACCCACATATATA [CACACA_site3436]”, 10.2. With “TTTATTAAACTTGACACACACACACCCACATATATA [CACACA_site760]” the figure was 10.2; with “TTACCATAAGTATGTGGTACACTTTAAATGAAGATA [XGTACX_site6972]”, 8.88. With “GTATAATATGAACACACACACACACCCAAAAAAAAA [CACACA_site5152]” the figure was 10.2; with “ACTGTGGGAATAACCACACACACACCCACATATATA [CACACA_site3542]”, 10. For the sequence “TATATATATATATATATATATATATATATATATATT [CACACA_negctrl_site1440]”, the “gcPBM binding intensity (ln)” value amounted to 8.8. As for “TCTCATAGTAGACACACACACACACGCACATATATA [CACACA_site6916]”, the figure is 10.4; as for “AATAATAGAAGCACCCACCCACCACCACCCACACAT [CACACA_negctrl_site1033]”, 11.1. With “TATATAAATGGACACACACACACCTTATAATTATTA [CACACA_site6093]” the figure was 10.2; with “CATATAAATATATATACACACACACCGTAATACATA [CACACA_site9158]”, 10.2.

For the sequence “AATTAATGGAAACAAGTCAAATGATCTTTATGCATA [TGCATGCA_negctrl_site540]”, the “gcPBM binding intensity (ln)” value was 9.13. As for “TGCACGCACAGACACACACACAACTAAAAAATAATG [CACACA_site7250]”, the figure is 9.72; as for “AAAAATTTGGCATACACACACACACGCACACGCACA [CACACA_site6422]”, 10.2. With “GTAATACACAGACACACACACATACACATATTTATA [CACACA_site7313]” the figure was 10. With “AATAGTAAAAGATATACACACACCAAAAAATAGAAT [CACACA_site2289]” the figure was 10.3; with “AAAAAAAAAAAACACACACACACACTAGTATATAAA [CACACA_site4783]”, 10.2; with “AGAAAGAAAGAATACACACACACATATATATATATC [CACACA_site3744]”, 10.4. For “AAAAAAAACATACATACACACACATAAATATATATA [CACACA_site8864]”, the “gcPBM binding intensity (ln)” value is 10.3. As for “AAATAAAACAGACACACACACACATACACAAAAAAA [CACACA_site7753]”, the figure is 10.2.

Regarding “AAAAAAAACGAACACACACACATTCAATATAAAACA [CACACA_site6170]”, the “gcPBM binding intensity (ln)” value amounted to 10.2. With “AAAATACCCGGACACACACACATATATATATATATT [CACACA_site6137]” the figure was 9.96; with “TACATAAATTAAAACACACACACACTAATAAAAAAA [CACACA_site8712]”, 10.1.

As to “TACATACATACATACATACACACATATATATATATA [CACACA_site1996]”, the “gcPBM binding intensity (ln)” value is 9.45. As for “ACAAAATATACAAAATGTACAAAATTTACAAAATAT [XGTACX_site6466]”, the figure is 9.43. On to “TAATATACTTAATACACACACGAATATTTATAAATA [CACACA_site6675]”, for which the “gcPBM binding intensity (ln)” value was 9.73. With “TTTATCCTTCTTTTGAGTACTCAAAGAGACCTATAA [XGTACX_site8050]” the figure was 8.83. With “ATTTAGAAAAAATATACACACAGCCTAAACATGCAT [CACACA_site4067]” the figure was 9.64; with “CACACGCACGGACACACACACAAAAAAAAAAAGAAA [CACACA_site6378]”, 9.7.

Consider “CCTATAAATGCATTCACACATATATATTTATATTAT [CACACA_site6086]”, for which the “gcPBM binding intensity (ln)” value was 9.26.

As to “CGCGCACACGGACACACACACACACGGATATAAATA [CACACA_site7102]”, the “gcPBM binding intensity (ln)” value came out at 10.2. As for “ACTTGTAAGAAACACACACACACACCCATATATATA [CACACA_site796]”, the figure is 10.4; as for “CATACACCCATACATACACACATACAGATATATATA [CACACA_site5123]”, 9.74; as for “ATACTAAAGAAACACACACACATATATATATAGAAT [CACACA_site100]”, 10.3. As for “TAAATATTATATTTATGTACATAAGTTTTTTTTAAT [XGTACX_site3559]”, the figure is 9.08; as for “AAGGATCACGCACAAACACACATATTTATATTTATA [CACACA_site6405]”, 9.47. As for “TTAACAAATAAACACACACACACACCCAAAAAAAAA [CACACA_site8068]”, the figure is 10.1; as for “TATTCATGCATATACACACACATATATATATATTTT [CACACA_site3955]”, 9.85; as for “ATAAAAAGGAGACACACACACACACGCATATTTATA [CACACA_site6551]”, 10.3.

For “TTAGGCAAGGCGGGGGGTACGTTTTTATATAATTAT [XGTACX_site8029]”, the “gcPBM binding intensity (ln)” value amounted to 10.6. As for “AGATATAAGAAAAGCACACACACACCCAAAAAAAAA [CACACA_site2826]”, the figure is 10.2; as for “ATAACTTGTATATATACACACACACCCTTTCTTTTT [CACACA_site8600]”, 10.1. As to “AGAATAAAAAGGAACACACACACACGCATATAAATA [CACACA_site7659]”, the “gcPBM binding intensity (ln)” value came to 10.3. As for “AAAAAAAAAAAACACACACACACACCCAAATATATA [CACACA_site150]”, the figure is 10.1; as for “ATAATATGAAAACACACACACACACCCAAAAAAAAA [CACACA_site2011]”, 10.2.

Turning to “AGATTTAAATATCATACACACTTTATATATAATACA [CACACA_site4688]”, the “gcPBM binding intensity (ln)” value was determined as 9.35. With “CTCAATATTATTACTACACACAAATTAAAATTTTCC [CACACA_site4203]” the figure was 9.45. With “TAGTAGTTATCACTAACATGCAATAATATTATTTAA [TGCATGCA_site161]” the figure was 9.08. As for “AAATATTTTATACTTGCACACAAAATATATTAAAAT [CACACA_site8606]”, the figure is 9.32; as for “ATTAATATATTATCATGTACACAAAAATAATTTTAT [XGTACX_site7257]”, 9.13. Turning to “AAAAAAAAAAAAAAGGTGCATACTTTGAATTAATAT [GTGCAC_site9401]”, the “gcPBM binding intensity (ln)” value amounted to 9.2. With “ATAATTATATTTTATTCACACATCGTTATATAGTAA [CACACA_site4743]” the figure was 9.31. As to “TTATATATAATATATACACACACATGTATATATAAA [CACACA_site8603]”, the “gcPBM binding intensity (ln)” value turned out to be 9.45. As for “ATTACATACACGCGCACACACAAAAAAAAAAAAAAA [CACACA_site1334]”, the figure is 9.57.

(Values after the supplement of paper PMC11417369.)
